Bioassay records: PubChem, Center for Chemical Genomics, University of Michigan
Dicer inh: human Dicer pre-microRNA cleavage inhibition; z-score at 25 µM; 47,000 tested, 6% active; Q9UPY3; AID 1347074; cat-ELCCA pre-miR-21 Dicer processing, chemiluminescence; hits give high values; in the data active = z-score above about 3, passing the limit was not always enough;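 note: plate controls were vehicle for no effect and no enzyme for full effect; higher signal means more uncleaved substrate so more Dicer inhibition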
Numbers without * were called inactive. Many of the other results were omitted from the sample, so hits are more common in it than they were.

SMILES	Dicer inh
COc1ccc(-c2noc(COc3ccc(C)cc3C)n2)cc1	0.79
C=Cc1c(S(C)(=O)=O)sc(C(=O)OCC)c1C	0.82
CCCc1n(CC(O)COc2ccccc2C)c2ccccc2[n+]1C (stereo not given)	0.57
COc1ccc2nc(C3C(=O)c4ccccc4C3=O)ccc2c1	0.25
O=S(=O)(c1ccccc1)c1ccc(S(=O)(=O)N2CCN(C3c4ccccc4-c4ccccc43)CC2)s1	3.4*
Cc1ccn2cc(-c3ccccc3)cc2c1	-1.9
CC1(C)C(=O)OC(c2ccccc2F)C(C)(C)C1=O (stereo not given)	0.16
Cc1cc(S(=O)(=O)NN)c(Cl)cc1Cl	-0.2
Cc1ccc(N2C(=O)C3C4c5ccccc5C(C(=O)O)(c5ccccc54)C3C2=O)cc1 (stereo not given)	1.6
O=C(Nc1ccccc1)c1cc([N+](=O)[O-])cc2c1-c1ccc([N+](=O)[O-])cc1C2=O	1.5
O=C(/C=C/c1cc([N+](=O)[O-])ccc1Sc1ccc(C(F)(F)F)cn1)Nc1ccccc1	-0.5
Cc1nc(C)c(-c2ccn(S(=O)(=O)c3ccccc3Cl)n2)o1	-0.03
O=C1OC2(CCCC2)OC(=O)C1=Cc1ccoc1	3.5*
Cc1cc(Sc2ccc([N+](=O)[O-])cn2)c(Cl)cc1Cl	-0.48
Cn1c(SCC(=O)c2ccc(Cl)cc2)nnc1SCC(=O)c1ccc(Cl)cc1	-0.58
CCOc1ccc(/C(O)=C2\C(=O)C(=O)N(c3nnc(C)s3)C2c2ccc(OC)cc2)cc1 (stereo not given)	1.4
CCOC(=O)c1cc2c(C(F)(F)F)nn(C)c2s1	-0.3
O=C(OCCSc1ncccc1[N+](=O)[O-])c1cccc(Cl)c1	-1.3
